# Results from PubChem BioAssay (NCATS).
# Results filed as inconclusive are left out. Entries that show only a call come without a potency. Values without a mark were called inactive. Activity calls are given as the source filed them. Calls come from the whole dose curve; as a rule, active = well fitted inhibition curve with a large enough effect; inconclusive = small, poorly fitted or top-dose-only effect; inactive = no such curve, though single readings can be large or run the other way.
# Tests used:
# [1] = system: Zika virus NS2B-NS3 protease (unlinked complex); test: Primary screen GU Rhodamine qHTS for Zika virus inhibitors: Unlinked NS2B-NS3 protease assay (AID 1347159); note: nearly all actives have a fitted effect of over 60% in size
# In short: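 Compounds, tested up to 114 microM, were incubated for 15 minutes with 25 nM unlinked NS2B-NS3 protease at pH 8.0. Cleavage of 1.5 microM Rhodamine110 substrate was then followed by fluorescence for 15 minutes.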
# [2] = system: Zika virus NS2B-NS3 protease (linked construct); test: Primary screen NINDS Rhodamine qHTS for Zika virus inhibitors (AID 1347160); note: nearly all actives have a fitted effect of over 55% in size
# In short: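 Percent inhibition, normalized to uninhibited and enzyme-free controls, is fitted to a 4-parameter Hill equation. Fluorescence change comes from a 15-min cleavage of 1.5 microM bis-peptide Rhodamine110 substrate by 25 nM linked NS2B-NS3 at room temperature.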
# Potency is the fitted concentration of half-maximal effect.
Compound,Potency [1],Potency [2]
CNC(=O)O[C@H]1COc2ccc(N3CCN(C4COC4)CC3)cc2[C@@H]1NC(=O)c1ccc(F)cc1,inactive,inactive
C=C1C[C@]23C[C@H]1CC[C@H]2[C@]1(C)CCC[C@@]2(CO)C(=O)O[C@H]([C@H]21)[C@@H]3O,inactive,inactive
CC1CCC2C(C)(C)CC(C)(CO)C2(O)C1C(=O)O (configuration not stated),inactive,inactive
CC(=O)OC[C@@]12[C@H](O)C[C@@H](C)[C@]3(C[C@@H](c4ccoc4)OC3=O)[C@H]1C[C@H](O)C[C@]21CO1,inactive,inactive
CCCOc1ccn2c(C(C)=O)cc(-c3ccccc3S(C)(=O)=O)c2c1,inactive,inactive
CC1=C2C(=O)C=C(CO)[C@@H]2[C@H]2OC(=O)[C@H](C)[C@@H]2[C@@H](O)C1,inactive,inactive
COc1ccc2c(c1)OC[C@]1(O)c3cc4c(cc3O[C@H]21)OCO4,inactive,inactive
Cc1c(-c2ccnn2C)cc(C(=O)NCc2ccc(S(C)(=O)=O)cn2)c(=O)n1-c1cccc(C(F)(F)F)c1,inactive,inactive
O=C(/C=C/c1ccccc1)OCC1=CC[C@@H]2C(C(=O)O)=CO[C@@H](O[C@@H]3O[C@H](CO)[C@@H](O)[C@H](O)[C@H]3O)[C@H]12,inactive,inactive
Clc1ccc2c(c1)C1=NCCN1c1c(-c3noc(C4CC4)n3)ncn1-2,inactive,inactive
Nc1nc(CC(=O)Nc2ccc(CCNCC(O)c3ccccc3)cc2)cs1 (configuration not stated),inactive,inactive
CC(O)C(O)/C=C/C=C/C(=O)O[C@@H]1C=C2COC(=O)[C@]2(O)[C@@]2(C)CCCC(C)(C)C12 (some centres not stated),inactive,inactive
CC1=CCC2C(C)(CO)CCCC2(CO)C1CO (configuration not stated),15.8 µM (active),15.8 µM (active)
C=C(C)C(C)C1OC23CC4(CO2)C(CCC2C5(C)CCC(OC6OCC(O)C(OC7OC(CO)C(O)C(OC8OCC(O)C(O)C8O)C7O)C6OC6OC(CO)C(O)C6O)C(C)(C)C5CCC24C)C3C(C)(O)C1OC(C)=O (configuration not stated),inactive,inactive
Cc1cc(C)cc(NC(=O)Cc2ccc(OC(C)(C)C(=O)O)cc2)c1,inactive,inactive
O=C(NC[C@H](O)CN1CCc2ccccc2C1)c1cc(NC2COC2)ncn1,inactive,inactive
CC1=C2CC3OC3(C)CCC3OC3(C)CC2OC1=O (configuration not stated),inactive,inactive
CC(C)(OC1OC(CO)C(O)C(O)C1O)C1CCC(O)(CO)C2CC(O)C(C)(O)C2C1 (configuration not stated),inactive,inactive
CC1=C(C)C(=O)OC(C(C)(O)C2CCC3C4CC=C5CC(OC6OC(COC7OC(CO)C(O)C(O)C7O)C(O)C(O)C6O)CC(O)C5(C)C4CCC32C)C1 (configuration not stated),inactive,inactive
CC1=CC(=O)CC(C)(CO[C@@H]2O[C@H](CO)[C@@H](O)[C@H](O)[C@H]2O)C1(O)/C=C/C(C)=C/C(=O)O (some centres not stated),inactive,inactive
COc1ccc(C(OC2OC(CO)C(O)C(O)C2O)C(C)O)cc1 (configuration not stated),inactive,inactive
COC(=O)C[C@@H]1C(C(=O)O)=CO[C@@H](O[C@@H]2O[C@H](CO)[C@@H](O)[C@H](O)[C@H]2O)/C1=C\COC(=O)/C=C\c1ccccc1,inactive,inactive
C(#Cc1cccc(CN2CCOCC2)c1)CCN1CCCCC1,inactive,inactive
NCCOCCOCCNC(=O)Cc1ccc(Nc2nc(NCc3ccc(F)cc3)nc(NCC3CCCCC3)n2)cc1,inactive,inactive
C=CC(C)(C)C1(CC2NC(=O)C3CCCN3C2=O)C(=O)Nc2cc3c(cc21)C=CC(C)(C)O3 (configuration not stated),inactive,inactive
COC(=O)C1=COC(O[C@@H]2O[C@H](CO)[C@@H](O)[C@H](O)[C@H]2O)/C(=C\COC(=O)c2ccc(OC3OC(CO)C(O)C(O)C3O)c(OC)c2)C1CC(=O)OCCc1ccc(O)cc1 (some centres not stated),inactive,inactive
